Consider 55 compounds from ChEMBL document CHEMBL3988442, “University of Dundee, Small-Polar-MMV Screening Library” (2021).

Hit rate of the full screen: of about 69,000 compounds, about 950 (1.4%) showed an effect of 50% or more. The sample holds strong results, similar compounds and a random draw of the others, so the mix is not that of the screen.

The assay deals with Mycobacterium tuberculosis. In words: Cornell M. t heat shock assay. Also: in the data most compounds retested in dose-response had high values. The format is functional, organism-based. Also noted: dose or concentration left out as unconfirmed.
`Cl.O=C(N[C@@H]1CN[C@H]2CCCO[C@H]21)c1cnccn1`: the “Percent Effect” value was -42.37%.

With `CN(C)c1nc2c(c(N3CCc4c(c(CO)nn4C)C3)n1)CCNC2`, the “Percent Effect” value is reported as -14.09%.

Regarding `CCOC(=O)N1CCN(C(=O)c2cc(-c3ccccc3F)on2)CC1`, the “Percent Effect” value turned out to be 9.54%.

`O=C(O)C(F)(F)F.c1cnc(N2CCOCC3(CN(Cc4cc[nH]n4)CCO3)C2)nc1` (stereo not given): the “Percent Effect” value was -18.22%.

As for `CCc1cnc(N)nc1NC(C)c1cnn(C)c1` (stereo not given), the “Percent Effect” value is on record as -5.78%.

Turning to `CC(C)c1cc(N(C)Cc2noc(C3CCCC3)n2)n2nccc2n1`, the “Percent Effect” value is on record as 67.06%.

Turning to `CC(C)CC(NC(=O)c1ccco1)c1nc2cccnc2n1C` (stereo not given), the “Percent Effect” value was -10.38%.

As to `Cl.Clc1ccc(-c2ccc(C3CNCCO3)nc2)cc1` (stereo not given), the “Percent Effect” value was 2.375%.

Regarding `CC(C)Oc1ccc(C(=O)Cn2cnnc2[S+](C)[O-])cc1` (stereo not given), the “Percent Effect” value is 17.53%.

Take `Cc1cc(C)cc(CN2CCC3(CC2)CC(Nc2ncccn2)CO3)c1.O=C(O)C(F)(F)F` (stereo not given): the “Percent Effect” value was found to be -30.68%.

For `COc1cccc(-c2nc(CNC(C)Cn3cccn3)cs2)c1` (stereo not given), the “Percent Effect” value came to 89.4%.

For the compound `Cc1ccc(C(=O)Nc2c(C(=O)N(C)C)nn(C)c2C)cc1`, the “Percent Effect” value was -14.21%.

For the compound `O=C(O)C(F)(F)F.c1cnc(NCc2nnn3c2CN(Cc2ccsc2)CCC3)nc1`, the “Percent Effect” value was -34.33%.

Take `O=C(c1cccnc1Oc1ccc(Cl)cc1)N1CC[C@@H](O)C1`: the “Percent Effect” value was 54.07%.

For `Cc1cnn(CC2CN(CCS(=O)(=O)C(F)(F)F)CCO2)c1` (stereo not given), the “Percent Effect” value is listed as 85.56%.

As for `CN(Cc1ccc(-n2cccn2)cc1)C[C@@H]1CCCN2CCCC[C@H]12`, the “Percent Effect” value came out at -24.54%.

On to `COc1c(CNC(c2ccccc2)c2nccn2C)c(C)nn1C` (stereo not given), for which the “Percent Effect” value was -17.9%.

With `CC[C@H]1CN2CC[C@H]1C[C@@H]2CNCc1ccc(N(C)C)cc1`, the “Percent Effect” value came to 1.41%.

Take `CCCC(O)CN1CCC(=O)N(CC2CC2)Cc2cc3c(cc21)OCO3` (stereo not given): the “Percent Effect” value is 15.68%.

In the case of `Cn1ccnc1CN(Cc1ccccn1)Cc1ccccc1Cl.O=C(O)CC(O)(CC(=O)O)C(=O)O`, the “Percent Effect” value is reported as 102.4%.

Turning to `COc1ccc(O[C@H]2COCCN(Cc3c[nH]c4ccccc34)C2)cc1`, the “Percent Effect” value is listed as 47.94%.

As to `O=C(NCc1ccc(F)cc1)C1CCCN(c2ccc3nncn3n2)C1` (stereo not given), the “Percent Effect” value was -16.16%.

In the case of `O=C(O)C(F)(F)F.O=C(c1ccccc1)N1CCOC2(CCN(Cc3cccs3)CC2)C1`, the “Percent Effect” value is listed as -35.41%.

With `Cc1oncc1C(=O)NCc1cc(=O)n2c(n1)CN(C(C)C)CCC2.O=C(O)C(F)(F)F`, the “Percent Effect” value is -32.5%.

Turning to `CCC(C)NC(=O)Cn1ccc2c(C)nn(CC)c2c1=O` (stereo not given), the “Percent Effect” value is reported as -10.24%.

On to `COCCN(Cc1ccccn1)Cc1sccc1C`, for which the “Percent Effect” value is recorded as -13.89%.

As for `CCn1cc2c(n1)C(COC)CN(C(=O)c1ccccn1)C2` (stereo not given), the “Percent Effect” value is recorded as -31.72%.

As to `CCCc1nc(N(C)CCc2noc(C(C)C)n2)c2cnn(C)c2n1`, the “Percent Effect” value worked out at -6.302%.

`CC(C)C(=O)Nc1ccc2c(c1)ncn2CC(=O)NCCN(C)C`: the “Percent Effect” value stood at -3.322%.

Turning to `CCOc1ncccc1NC(=O)c1cc(C)sc1C`, the “Percent Effect” value is listed as 19.66%.

In the case of `COc1cccc(Nc2nc(C3CCNCC3)c3sc(C)c(C)n23)c1.Cl`, the “Percent Effect” value was found to be 44.92%.

`COc1ncc(C2(O)CCN(Cc3ccc(F)c(F)c3)CC2)c(OC)n1.Cl`: the “Percent Effect” value is listed as 2.429%.

In the case of `CC(C)N1CCC(CNCc2c[nH]nc2C(C)(C)C)C1` (stereo not given), the “Percent Effect” value stood at 82.49%.

Turning to `CC(C)Cc1cc(C(=O)NC(C)(C)CN2CCCCCC2)on1`, the “Percent Effect” value is on record as 72.52%.

Consider `COc1ccccc1CNC(=O)C1=NN(c2ccc(C)cc2)C(=O)CN1`, for which the “Percent Effect” value was found to be 73.51%.

As for `O=C(O)c1cc(/C=C/c2ccccc2)ncn1`, the “Percent Effect” value is -25.85%.

For `CC(C)C[C@H](N)COc1cccc(F)c1Oc1cccc(Cl)c1`, the “Percent Effect” value came out at 103.9%.

As for `Cc1cnn(CC(=O)NCC2CCN(c3cc(Cl)ccc3C)C2)c1` (stereo not given), the “Percent Effect” value was 0.4801%.

Consider `COCCN1C[C@@H]2[C@@H](OC)CCN(Cc3ccsc3)[C@@H]2C1.O=C(O)C(F)(F)F.O=C(O)C(F)(F)F`, for which the “Percent Effect” value is recorded as -56.24%.

Regarding `CCN1CCOCC2(CCCN(C(=O)c3conc3C)C2)C1.O=C(O)C(F)(F)F` (stereo not given), the “Percent Effect” value was -3.777%.

For `CCN1CCOCC12CCN(c1cnccn1)CC2.O=C(O)C(F)(F)F`, the “Percent Effect” value turned out to be -4.677%.

For `CN(C)CCN1CCCC12CCN(C(=O)c1ccco1)CC2.O=C(O)C(F)(F)F.O=C(O)C(F)(F)F`, the “Percent Effect” value is -2.887%.

Consider `COC(=O)CNC(=O)CC1COc2ccc(C(=O)N(C)C)cc2N1C` (stereo not given), for which the “Percent Effect” value was 7.778%.

For `CCN(CC)S(=O)(=O)CC(=O)N1CCc2ccc(F)cc21`, the “Percent Effect” value is reported as -19.64%.

In the case of `CSc1ccc(CNC(c2ccccc2F)c2nccn2C)cc1.Cl` (stereo not given), the “Percent Effect” value amounted to 112.7%.

`CC(C)C(C)NC(=O)c1ncn2c1CN(C)S(=O)(=O)c1ccccc1-2.O=C(O)C(F)(F)F` (stereo not given): the “Percent Effect” value was -5.107%.

With `Cc1n[nH]cc1CNC(C(=O)N1CCCCC1)c1ccccc1` (stereo not given), the “Percent Effect” value is given as -8.652%.

For the compound `O=C1NCCCCC1NC(=O)N1CCCc2cc(F)ccc21` (stereo not given), the “Percent Effect” value was found to be -1.562%.

Consider `COc1ccc(F)c(CN2CCCC3(CCN(S(C)(=O)=O)C3)C2)c1` (stereo not given), for which the “Percent Effect” value was determined as -18.53%.

Regarding `CCCn1ccnc1CNC(=O)C1COc2cc(OC)ccc2C1` (stereo not given), the “Percent Effect” value stood at 80.42%.

Consider `COCCCNC(=O)c1cc(-c2cnc(N(C)C)nc2)cn1CC1CC1.O=C(O)C(F)(F)F`, for which the “Percent Effect” value was 0.3583%.

Regarding `O=C(O)C(F)(F)F.O=C1CC(c2cccnc2)C2(CCN(S(=O)(=O)C3CC3)CC2)N1` (stereo not given), the “Percent Effect” value was -6.88%.

Consider `O=C(CCc1ccccc1F)NS(=O)(=O)c1ccc2c(c1)OCCO2`, for which the “Percent Effect” value turned out to be -5.66%.

Consider `CCCN(C(=O)c1ccccn1)c1nc2c(s1)CCc1c-2cnn1C`, for which the “Percent Effect” value worked out at 103.2%.

Regarding `COCCC(=O)Nc1ccnn1-c1ccccc1`, the “Percent Effect” value was -7.442%.
